# From PubChem BioAssay
# Activity calls are given as the source filed them.
# What was measured:
# [1] = small molecules captured by biotinylated probe aFSTL3 – biochemical, small-molecule microarray, fluorescence 635/667, stem cell growth factor project, primary screen (AID 1064); conditions: higher = more signal;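 further: measures binding of the biotinylated anti-FSTL3 antibody to printed compounds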
# [2] = binders from COS7 lysate, DM2A8 probe, primary screen, torsin A project, cell lysate, small-molecule microarray, fluorescence 635/667 (AID 1065); conditions: higher = more signal, COS7 lysate expressing mutant human TOR1A
# [3] = small molecules captured by biotinylated probe aFGF2 – biochemical, small-molecule microarray, fluorescence 635/667, stem cell growth factor project, primary screen (AID 1067); conditions: higher = more signal;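 further: measures binding of biotinylated aFGF2 protein to printed compounds on slides; z-score merges feature fluorescence and signal-to-noise across triplicate slides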
# [4] = small molecules captured by biotinylated probe aFGF10 – biochemical, small-molecule microarray, fluorescence 635/667, stem cell growth factor project, primary screen (AID 1071); conditions: higher = more signal;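 further: score merges 667 nm spot intensity and signal to noise from triplicate slides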
# [5] = target: Neurogenic locus notch homolog protein 2 (Homo sapiens) (UniProt Q04721); assay: small molecules binding Notch2 protein – biochemical, small-molecule microarray, 635 nm fluorescence, stem cell growth factors, primary screen (AID 1073); conditions: higher = more signal
# [6] = target: Pro-neuregulin-1, membrane-bound isoform (Homo sapiens) (UniProt Q02297); assay: small molecules binding neuregulin-1 protein – biochemical, small-molecule microarray, fluorescence 635/667, psychiatric disease protein project, primary screen (AID 1075); conditions: NRG1 binding, 635 nm fluorescence, higher = more signal;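 further: score combines 667 nm spot fluorescence with signal to noise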
# [7] = tested on: Neuregulin-1 EGF-like domain; assay: small molecules binding NRG1 EGF domain – biochemical, small-molecule microarray, 635 nm fluorescence, primary screen (AID 1081); conditions: higher = more signal;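 further: binding of the protein to compounds printed on small-molecule microarray slides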
# [8] = FRG1 expression reporter modulators in myotubes – cell-based, C2C12 myotubes, firefly/Renilla luciferase, luminescence, FRG1 inhibition for FSHD, primary screen (AID 1084); conditions: FRG1 promoter luciferase, higher = more signal, called active from +8 up or from −8 down
# [9] = small molecules captured by biotinylated probe aFST – biochemical, small-molecule microarray, fluorescence 635/667, stem cell growth factor project, primary screen (AID 1086); conditions: higher = more signal;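 further: score merges 667 nm fluorescence with signal-to-noise of each printed compound spot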
# [10] = binders of probe aHhip on microarray, primary screen, stem cell growth factor project, biochemical, small-molecule microarray, fluorescence 635/667 (AID 1087); conditions: higher = more signal;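 further: score merges spot fluorescence at 667nm with spot signal to noise ratio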
# [11] = tested on: PRMT1 (protein arginine N-methyltransferase 1); assay: small molecules binding arginine methyltransferase PRMT1 – biochemical, small-molecule microarray, 635 nm fluorescence, primary screen (AID 1088); conditions: higher = more signal;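 further: binding of Prmt1 protein to compounds spotted on small-molecule microarray slides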
# [12] = growth effects on S. cerevisiae YJM789 – YJM789 clinical isolate, OD600, 24 h, basal, primary screen (AID 1089); conditions: higher = more signal, called active from +8 up or from −8 down;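 further: growth of clinical yeast isolate S. cerevisiae YJM 789 seeded 1000 cells per well; test concentration not given here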
# [13] = S. pombe growth modifiers, basal conditions – strain 972, OD600, 24 h, no modulator, primary screen (AID 1090);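 further: basal condition with compound alone and no growth modifier present; test concentration not given here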; conditions: S. pombe 972 growth, higher = more signal, called active from +8 up or from −8 down
# [14] = budding yeast growth modifiers under rapamycin – strain BY4716, OD600, 96 h, primary screen (AID 1091); further: test concentration not given here; conditions: S. cerevisiae BY4716 + rapamycin, higher = more signal, called active from +8 up or from −8 down
# [15] = target: Torsin-1A-interacting protein 2 (Homo sapiens) (UniProt Q8NFQ8); assay: small molecules binding lysate-expressed LULL1 – cell lysate, human LULL1 lysate, 635/667 nm fluorescence, primary screen (AID 1092); conditions: small-molecule microarray, hLULL1 lysate binding, 635 nm fluorescence; higher = more signal;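 further: probe is lysate of COS7 cells overexpressing human LULL1; score merges per-feature 667 nm fluorescence with signal-to-noise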
# [16] = optical density change of DRC41 E. coli – strain DRC41, OD650, 24 h, E. coli filamentation project, primary screen (AID 1093);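 further: MC1000 strain lacking acrAB efflux and sulA so SOS filamentation is blocked; test concentration not given here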; conditions: E. coli DRC41 growth, higher = more signal, called active from +8 up or from −8 down
# [17] = probe aLefty2 binding to arrayed compounds – biochemical, biotinylated probe, 635/667 nm fluorescence, primary screen (AID 1094); conditions: small-molecule microarray, higher = more signal;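 further: score merges spot fluorescence near 667 nm with spot signal-to-noise ratio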
# [18] = tested on: Noggin (protein binding on small-molecule microarray); assay: small molecules binding Noggin protein – biochemical, 635/667 nm fluorescence, primary screen (AID 1095); conditions: 635 nm fluorescence, higher = more signal;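 further: score merges 667 nm feature fluorescence with signal to noise over triplicate slides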
# [19] = target: Neurogenic locus notch homolog protein 3 (Homo sapiens) (UniProt Q9UM47); assay: small molecules binding NOTCH3 protein – biochemical, 635/667 nm fluorescence, primary screen (AID 1096); conditions: small-molecule microarray, 635 nm fluorescence, higher = more signal
# [20] = probe aEGFR binding to arrayed compounds – biochemical, biotinylated probe, 635/667 nm fluorescence, primary screen (AID 1097); conditions: small-molecule microarray, higher = more signal;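 further: probe is a biotinylated anti-EGFR antibody binding compounds printed on slides; score combines fluorescence near 667 nm and signal to noise of each spot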
# Chain of Torsin-1A-interacting protein 2 (Homo sapiens) (Q8NFQ8 whole entry, looked up): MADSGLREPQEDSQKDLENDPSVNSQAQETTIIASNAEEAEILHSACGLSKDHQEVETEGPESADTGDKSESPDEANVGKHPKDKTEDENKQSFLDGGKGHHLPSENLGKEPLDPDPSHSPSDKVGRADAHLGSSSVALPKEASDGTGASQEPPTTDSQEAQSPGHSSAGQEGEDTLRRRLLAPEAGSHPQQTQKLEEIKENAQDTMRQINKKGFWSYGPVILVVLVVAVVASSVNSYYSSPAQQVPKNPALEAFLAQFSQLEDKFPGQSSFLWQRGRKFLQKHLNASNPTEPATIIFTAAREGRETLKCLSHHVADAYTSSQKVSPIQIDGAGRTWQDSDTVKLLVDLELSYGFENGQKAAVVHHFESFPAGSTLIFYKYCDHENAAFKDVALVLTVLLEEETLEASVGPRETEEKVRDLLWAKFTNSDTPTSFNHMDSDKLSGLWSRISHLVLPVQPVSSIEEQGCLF
# Chain of Pro-neuregulin-1, membrane-bound isoform (Homo sapiens) (Q02297 whole entry, looked up, the tested form may be a part, canonical isoform): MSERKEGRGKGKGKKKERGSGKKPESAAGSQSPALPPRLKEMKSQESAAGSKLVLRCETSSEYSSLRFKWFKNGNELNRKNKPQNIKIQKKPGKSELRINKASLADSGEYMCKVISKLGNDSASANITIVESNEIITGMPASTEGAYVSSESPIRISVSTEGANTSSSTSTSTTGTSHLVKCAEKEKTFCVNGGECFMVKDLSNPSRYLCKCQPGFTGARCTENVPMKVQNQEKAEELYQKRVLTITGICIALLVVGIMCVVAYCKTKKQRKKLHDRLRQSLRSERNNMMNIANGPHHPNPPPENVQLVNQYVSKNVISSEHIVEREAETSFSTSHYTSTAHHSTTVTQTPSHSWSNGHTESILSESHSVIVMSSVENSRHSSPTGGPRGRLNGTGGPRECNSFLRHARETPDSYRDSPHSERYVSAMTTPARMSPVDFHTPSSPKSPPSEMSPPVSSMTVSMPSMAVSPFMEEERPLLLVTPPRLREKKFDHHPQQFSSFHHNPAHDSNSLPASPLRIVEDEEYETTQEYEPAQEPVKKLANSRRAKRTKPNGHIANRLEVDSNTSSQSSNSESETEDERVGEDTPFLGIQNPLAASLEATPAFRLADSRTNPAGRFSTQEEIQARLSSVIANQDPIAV
# Chain of Neurogenic locus notch homolog protein 2 (Homo sapiens) (Q04721 whole entry, looked up, canonical isoform): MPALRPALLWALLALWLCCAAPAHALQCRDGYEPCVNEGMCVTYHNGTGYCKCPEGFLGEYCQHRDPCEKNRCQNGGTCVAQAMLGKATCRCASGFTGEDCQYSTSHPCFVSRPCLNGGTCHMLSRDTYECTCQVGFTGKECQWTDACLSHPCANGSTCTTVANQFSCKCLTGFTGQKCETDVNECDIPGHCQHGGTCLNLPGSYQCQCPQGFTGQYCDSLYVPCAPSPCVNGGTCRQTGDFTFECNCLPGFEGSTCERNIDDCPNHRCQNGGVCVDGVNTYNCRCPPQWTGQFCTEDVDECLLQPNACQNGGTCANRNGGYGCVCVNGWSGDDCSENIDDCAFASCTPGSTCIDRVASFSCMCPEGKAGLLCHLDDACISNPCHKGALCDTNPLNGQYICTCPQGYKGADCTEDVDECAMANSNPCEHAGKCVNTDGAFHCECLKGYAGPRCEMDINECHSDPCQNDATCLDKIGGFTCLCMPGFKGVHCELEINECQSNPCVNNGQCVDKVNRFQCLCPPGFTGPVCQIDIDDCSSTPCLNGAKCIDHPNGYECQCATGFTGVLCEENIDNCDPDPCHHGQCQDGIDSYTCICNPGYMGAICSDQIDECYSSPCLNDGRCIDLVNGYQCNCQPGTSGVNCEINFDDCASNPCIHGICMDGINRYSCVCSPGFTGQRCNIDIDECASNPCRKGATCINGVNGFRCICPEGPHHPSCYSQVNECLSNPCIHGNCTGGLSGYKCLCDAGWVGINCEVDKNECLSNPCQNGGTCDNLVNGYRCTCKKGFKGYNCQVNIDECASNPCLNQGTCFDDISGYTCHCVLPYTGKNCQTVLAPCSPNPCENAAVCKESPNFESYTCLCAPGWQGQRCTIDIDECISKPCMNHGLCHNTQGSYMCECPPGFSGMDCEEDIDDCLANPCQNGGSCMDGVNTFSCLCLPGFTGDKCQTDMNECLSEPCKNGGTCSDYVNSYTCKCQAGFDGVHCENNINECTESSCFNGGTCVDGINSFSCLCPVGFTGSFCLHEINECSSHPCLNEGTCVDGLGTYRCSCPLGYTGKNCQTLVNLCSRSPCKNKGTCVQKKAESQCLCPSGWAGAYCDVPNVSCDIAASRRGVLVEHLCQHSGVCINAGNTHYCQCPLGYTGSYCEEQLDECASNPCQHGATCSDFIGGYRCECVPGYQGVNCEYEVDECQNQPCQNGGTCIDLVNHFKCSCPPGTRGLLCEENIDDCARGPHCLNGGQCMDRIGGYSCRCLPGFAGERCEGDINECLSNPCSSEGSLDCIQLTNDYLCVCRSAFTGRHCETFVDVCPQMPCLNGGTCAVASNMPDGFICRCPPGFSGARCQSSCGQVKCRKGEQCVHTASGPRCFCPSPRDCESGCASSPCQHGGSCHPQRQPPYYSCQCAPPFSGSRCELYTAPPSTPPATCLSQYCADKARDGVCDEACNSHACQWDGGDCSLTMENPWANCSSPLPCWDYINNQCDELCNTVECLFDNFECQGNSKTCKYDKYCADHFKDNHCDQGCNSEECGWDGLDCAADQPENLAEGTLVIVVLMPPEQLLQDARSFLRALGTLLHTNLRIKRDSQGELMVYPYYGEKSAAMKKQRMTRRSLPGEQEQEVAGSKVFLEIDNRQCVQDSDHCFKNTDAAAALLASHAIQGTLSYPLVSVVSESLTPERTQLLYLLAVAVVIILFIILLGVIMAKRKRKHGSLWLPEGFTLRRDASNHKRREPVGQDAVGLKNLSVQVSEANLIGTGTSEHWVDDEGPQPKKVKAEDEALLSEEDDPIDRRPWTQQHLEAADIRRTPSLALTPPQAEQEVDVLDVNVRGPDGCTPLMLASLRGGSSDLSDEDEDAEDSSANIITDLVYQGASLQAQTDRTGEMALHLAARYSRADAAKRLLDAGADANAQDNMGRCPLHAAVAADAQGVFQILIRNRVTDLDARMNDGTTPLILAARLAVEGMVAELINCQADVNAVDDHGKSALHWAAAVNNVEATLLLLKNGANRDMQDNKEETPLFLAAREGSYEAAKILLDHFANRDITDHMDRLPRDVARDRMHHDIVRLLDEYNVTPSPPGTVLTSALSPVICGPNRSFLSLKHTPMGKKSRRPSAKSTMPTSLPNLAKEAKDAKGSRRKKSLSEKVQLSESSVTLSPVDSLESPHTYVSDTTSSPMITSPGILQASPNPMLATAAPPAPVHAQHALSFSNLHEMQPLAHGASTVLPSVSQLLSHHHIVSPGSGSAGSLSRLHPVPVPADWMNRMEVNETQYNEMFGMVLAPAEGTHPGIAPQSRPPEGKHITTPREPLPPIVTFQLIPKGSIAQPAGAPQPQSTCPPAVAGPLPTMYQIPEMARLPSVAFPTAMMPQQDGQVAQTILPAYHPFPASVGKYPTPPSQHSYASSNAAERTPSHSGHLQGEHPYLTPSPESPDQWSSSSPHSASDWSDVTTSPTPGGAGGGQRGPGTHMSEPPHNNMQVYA
SMILES,composite z-score [1],composite z-score [2],composite z-score [3],composite z-score [4],composite z-score [5],composite z-score [6],composite z-score [7],z-score [8],composite z-score [9],composite z-score [10],composite z-score [11],z-score [12],z-score [13],z-score [14],composite z-score [15],z-score [16],composite z-score [17],composite z-score [18],composite z-score [19],composite z-score [20]
CN(C)CCCCNC(=O)[C@H]1C[C@H]2C(=O)N3CCC[C@H]3C(=O)N2[C@H]1c1ccc(O)cc1,-1.12,-1.77,-0.284,-1.1,-1.3,-1.06,-0.239,4.64 (inactive),0.0253,-0.389,0.765,-0.859 (inactive),1.1 (inactive),-0.384 (inactive),0.391,1.27 (inactive),-0.234,-0.439,0.229,-0.45
C=CCOC(=O)[C@@H]1[C@H]2C(=O)O[C@H](c3ccccc3)[C@H](c3ccccc3)N2[C@H](c2ccc(OCCOC(=O)[C@H]3C[C@H]4C(=O)N[C@@H](CCCCN(C)C)C(=O)N4[C@H]3c3cccc(OCCO)c3)cc2)[C@@]12C(=O)Nc1ccc(I)cc12,0.0594,1.24,-0.0308,0.526,0.59,1.55,1.32,0.842 (inactive),0.312,0.064,1.56,0.95 (inactive),0.688 (inactive),3.87 (inactive),2.81,0.0565 (inactive),-0.0216,1.03,1.08,-0.105
CC(C)OC(=O)CC(=O)CC(O)c1cccc(C#N)c1 (stereo not given),0.424,0.995,-0.0103,0.535,1.43,0.311,0.936,-0.326 (inactive),0.494,-0.452,0.864,-2.17 (inactive),-0.0003 (inactive),-1.66 (inactive),2.15,0.435 (inactive),0.237,-0.412,0.753,0.0201
COc1ccc([Si](C)(C)[C@H]2[C@H](CCO)O[C@@]3(C(=O)N(Cc4cccc(N5CCCCC5=O)c4)c4ccccc43)[C@@H]2C)cc1,-0.337,0.154,-0.081,0.375,0.87,0.652,1.2,-2.32 (inactive),0.327,0.176,1.54,2.01 (inactive),-1.99 (inactive),2.68 (inactive),1.56,0.525 (inactive),-0.0732,0.296,0.896,0.214
COc1ccc(CCNC(=O)[C@@]2(Sc3ccc(C)cc3)CC(=O)N(Cc3cc(C(F)(F)F)cc(C(F)(F)F)c3)[C@@H]2c2ccc(CO)cc2I)cc1,0.332,-0.671,-0.0894,-0.0189,-0.632,0.899,1.07,0.214 (inactive),0.582,-0.271,1.46,-2.62 (inactive),-3.09 (inactive),2.1 (inactive),1.94,0.152 (inactive),-0.0208,-0.299,-0.0768,-0.24
COc1ccc([Si](C)(C)[C@@H]2[C@@H](CCn3cc([C@H](O)c4ccccc4)nn3)O[C@]3(C(=O)N(Cc4ccc(N5CCOC5=O)cc4)c4ccccc43)[C@H]2C)cc1,-0.28,0.882,-0.0658,0.512,0.62,0.61,0.825,0.216 (inactive),0.137,0.0854,1.55,-0.113 (inactive),0.984 (inactive),2.04 (inactive),0.995,1.87 (inactive),0.047,1.01,1.12,0.0711
C=C(C(=O)CC[C@H](OC(=O)c1cccnc1)c1ccc(CO)o1)C(C)C,-0.201,0.674,-0.0415,0.467,0.355,0.904,1.25,0.0619 (inactive),0.28,-0.121,1.51,-1.23 (inactive),-0.796 (inactive),-0.719 (inactive),1.34,-0.605 (inactive),0.152,1.02,0.623,0.0504
CCOC(=O)C1=CC[C@@H](c2ccc([N+](=O)[O-])cc2)N(S(=O)(=O)c2ccc(C)cc2)[C@H]1c1ccccc1,-0.298,0.491,0.052,0.628,1.55,0.525,1.4,-2.02 (inactive),0.858,0.0695,1.54,0.792 (inactive),1.45 (inactive),3.16 (inactive),2.98,0.413 (inactive),0.0511,1.02,1.14,0.202
[N-]=[N+]=Nc1ccccc1[C@H]1OC(c2ccc(OCCCO)cc2)=N[C@@]1(CCS(=O)(=O)c1ccccc1)C(=O)N1CCCCC1,1.26,0.526,0.0056,0.699,1.43,1.46,1.2,1.8 (inactive),1.24,-0.201,1.51,-0.347 (inactive),0.189 (inactive),2.73 (inactive),3.16,-0.413 (inactive),0.428,0.0467,1.12,0.176
CC(=O)n1cc(C(O)C2C=CC3C(=O)N(c4ccccc4)C(=O)C3N2Nc2ccccc2)c2ccccc21 (stereo not given),1.87,0.489,0.447,0.893,1.52,0.837,1.11,0.621 (inactive),1.1,-0.0702,0.174,0.514 (inactive),0.965 (inactive),0.102 (inactive),2.73,-1.18 (inactive),0.203,-0.272,0.816,0.672
O=C1c2ccccc2[C@](Cc2ccccc2I)(C(=O)NCCN2CCOCC2)[C@H](c2ccc(CO)cc2)N1Cc1ccccc1,-0.0634,0.783,-0.0356,0.699,1.33,1.1,1.33,-3.84 (inactive),0.983,0.519,1.52,0.189 (inactive),0.0239 (inactive),-0.477 (inactive),2.8,0.47 (inactive),0.182,0.406,1.08,0.225
C=C[C@@H](C)[C@H](OC(=O)Nc1ccc(SC)cc1)c1ccc(OCCO)cc1,0.342,-0.272,-0.215,-0.542,-0.713,1.8,1.22,6.28 (inactive),-0.375,-0.0538,-0.0446,0.103 (inactive),-1.02 (inactive),-0.32 (inactive),0.721,1.18 (inactive),-0.136,0.362,0.405,-0.105
O=C(O)[C@H]1C[C@H]2C(=O)N3CCC[C@H]3C(=O)N2[C@H]1c1cccc(OCCO)c1,0.376,0.812,-0.0985,0.178,-0.237,0.337,1.25,6.19 (inactive),-0.0791,0.176,1.04,-0.187 (inactive),-0.391 (inactive),0.0709 (inactive),2.55,0.849 (inactive),0.027,0.287,0.237,-0.109
C=C(C(=O)CC[C@H](OC(=O)c1cccnc1)c1cccc(OCCO)c1)C(C)C,0.483,0.401,-0.157,-0.195,-1.26,-0.593,0.484,0.243 (inactive),-0.809,0.238,1.03,0.865 (inactive),0.167 (inactive),1.1 (inactive),0.391,0.483 (inactive),-0.017,-0.367,-0.424,-0.0238
O=C(CCCCCCC(=O)Nc1ccccc1)N/N=C/c1ccccc1,-0.199,0.0786,-0.141,0.0493,-0.252,-0.384,-0.147,0.0691 (inactive),-0.0659,0.0373,-0.998,0.507 (inactive),0.0263 (inactive),1.06 (inactive),-0.743,0.195 (inactive),-0.105,-0.361,-0.783,-0.117
COc1ccc(C#Cc2ccc3c(c2)[C@]2(C(=O)N3)[C@H](C(=O)N3CCc4cc(OC)c(OC)cc4C3)[C@H]3C(=O)O[C@H](c4ccccc4)[C@H](c4ccccc4)N3[C@@H]2c2ccc(O)cc2)cc1,-0.439,0.606,-0.0583,0.282,0.781,1.27,1.19,1.57 (inactive),0.295,-0.12,1.57,1.36 (inactive),1.14 (inactive),1.91 (inactive),2.28,-0.384 (inactive),-0.143,0.875,1.01,-0.0142
COCCCNC(=O)[C@]1(Cc2ccccc2CN=[N+]=[N-])N=C(c2ccc(OCCCO)cc2)O[C@@H]1c1ccccc1,-0.254,1.19,0.0788,0.627,1.09,0.969,1.12,-3.73 (inactive),1.03,-0.0645,0.972,-0.212 (inactive),-0.0448 (inactive),30.9 (active),2.67,1.01 (inactive),-0.0819,0.348,0.599,0.0316
COc1cc(CO)cc(I)c1O[C@H]1C=C(C(=O)NCCO)C[C@@H](N(CC2CCCCC2)C(=O)c2ccc(C(F)(F)F)cc2)[C@@H]1O,-0.356,0.0668,-0.101,0.268,0.546,0.115,1.02,-1.85 (inactive),0.0701,0.12,1.23,0.0635 (inactive),-0.169 (inactive),-0.0789 (inactive),1.89,1.78 (inactive),-0.166,0.586,0.937,-0.0828
C=CCN1C(=O)[C@@]2(CCC(=O)OC(C)(C)C)N=C(c3ccc(OCCCO)cc3)O[C@H]2c2ccccc21,0.324,0.198,0.0698,0.0883,0.724,0.82,1.21,-2.47 (inactive),0.278,-0.195,1.47,-1.89 (inactive),-5.84 (inactive),1.44 (inactive),2.71,0.784 (inactive),0.107,1.24,1.09,-0.146
NC(=O)N1C(=O)C2C(C1=O)C1C=C(c3ccc(CO)cc3)C2C(C2CC2)N1Cc1sc2ccccc2c1Cl (stereo not given),-0.418,2.2,0.0433,1.17,1.19,1.6,1.28,-1.27 (inactive),0.32,0.0623,1.54,2.22 (inactive),-2.31 (inactive),0.266 (inactive),2.68,1.34 (inactive),0.0139,0.695,1.06,-0.0271
